Measurements from PubChem BioAssay (NCI).
Compounds without any hit were thinned out: in the full panel of roughly 83,000, 20% have a hit.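 Growth was measured after 48 h exposure to one concentration of compound in 96-well plates. Values under 10 count as active.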 The source made the active and inactive calls.

Assays:
Experiment in all cases: NCI-60 one-dose screen, 48 h (100 = growth as untreated, 0 = no growth, -100 = all killed)
Settings in all cases: 10 µM
[1] = tested on: DU-145 prostate
[2] = tested on: K-562 leukemia
[3] = tested on: MALME-3M melanoma
[4] = tested on: MDA-MB-231 breast
[5] = tested on: RXF 393 renal
[6] = tested on: SF-268 CNS
[7] = tested on: SF-539 CNS
[8] = tested on: UACC-257 melanoma
[9] = tested on: M14 melanoma
[10] = tested on: HT29 colon
[11] = tested on: SNB-75 CNS
[12] = tested on: SNB-19 CNS
[13] = tested on: PC-3 prostate
[14] = tested on: SK-MEL-5 melanoma
[15] = tested on: UACC-62 melanoma
[16] = tested on: LOX IMVI melanoma
[17] = tested on: SK-MEL-28 melanoma
[18] = tested on: SF-295 CNS
[19] = tested on: HCT-15 colon
[20] = tested on: U251 CNS

Measured: growth

COc1ccc(-c2nn(-c3cccc(Cl)c3)cc2C=C(C#N)C#N)cc1
active: [1] 3.57% | [2] -13.2% | [4] -40.3% | [5] -5.72% | [7] 2.34% | [9] -18% | [10] -14.9% | [11] 3.23% | [14] 5.8% | [16] -66.5%
inactive: [3] 17.7% | [6] 13.3% | [8] 38.5% | [12] 16.6% | [13] 12.6% | [15] 11.1% | [17] 17.2%

CCOC(=O)c1sc2ncnc(Nc3ccc(NC(=O)Nc4ccc(Cl)cc4)cc3)c2c1C
active: [7] -1.23%
inactive: [1] 54% | [2] 83.7% | [3] 26.4% | [4] 23.8% | [5] 19.4% | [6] 72.1% | [18] 33.1% | [9] 64.8% | [19] 33.9% | [10] 43% | [11] 17.6% | [12] 73.7% | [20] 26.3% | [14] 32.2% | [15] 78.8% | [16] 44.4% | [17] 79.5%

CN1CCc2c(sc3nc4n(-c5ccc(Cl)cc5)cnn4c(=O)c23)C1
inactive: [1] 110% | [2] 106% | [3] 97% | [4] 98.7% | [5] 122% | [6] 95.6% | [18] 102% | [7] 106% | [9] 96.8% | [19] 104% | [10] 91.1% | [11] 94.2% | [12] 107% | [20] 104% | [14] 109% | [15] 102% | [16] 97.6% | [17] 116%

COc1cc2c3c(n([C@@H]4CCOC4)c(=O)c2cc1OC)-c1cc2c(cc1C3=O)OCO2
active: [18] 1.17% | [7] -3.51% | [15] 3.12% | [16] 9.49%
inactive: [1] 24.2% | [2] 55% | [3] 75.6% | [4] 91% | [5] 52.4% | [6] 35% | [9] 16.5% | [19] 60.5% | [10] 42.9% | [11] 38% | [12] 30.1% | [20] 13.4% | [14] 14.2% | [17] 73.2%

CC(C)(C)c1ccc(S(=O)(=O)N[C@H]2CC[C@H]3[C@@H]4CCc5cc(O)ccc5[C@H]4CC[C@]23C)cc1
inactive: [1] 62.9% | [2] 17% | [3] 25.6% | [4] 33.7% | [5] 12% | [6] 50.9% | [7] 78.7% | [8] 68.7% | [9] 45.8% | [19] 34.7% | [10] 10.2% | [11] 55.4% | [12] 80.6% | [13] 30.6% | [14] 40.4% | [15] 61.2%

Nc1ccccc1NC(=O)c1ccc(CCCC(=O)Nc2ccc(C3CC3N)cc2)cc1 (stereo unspecified)
inactive: [1] 38.7% | [2] 25.4% | [3] 21.7% | [4] 47.5% | [5] 20.8% | [6] 32.6% | [18] 22.1% | [7] 30.9% | [9] 27% | [19] 87.4% | [11] 66.4% | [12] 49.7% | [16] 12.8% | [17] 18%
active: [10] 9.38% | [20] 4.65% | [14] -41.1% | [15] -24.8%

O=[N+]([O-])c1ccc(NCSc2ccc(Cl)cc2)cc1
inactive: [1] 98.3% | [2] 86.9% | [4] 94.3% | [5] 103% | [6] 94.1% | [18] 105% | [7] 99.7% | [8] 101% | [9] 109% | [19] 96.9% | [10] 107% | [11] 98.6% | [12] 103% | [20] 82% | [13] 80.9% | [14] 100% | [15] 77.8% | [16] 81.9% | [17] 104%

CN1CCN(CCCn2c(=O)c3sc4ncccc4c3n3nnc(-c4ccccc4)c23)CC1
active: [2] -32.5% | [4] -45.5% | [5] -68.3% | [6] -10.8% | [18] -76.1% | [7] -90.5% | [8] -88.8% | [9] -82.7% | [19] 7.72% | [10] -54.1% | [11] -24.7% | [20] -81.8% | [14] -96.3% | [15] -88% | [16] -90.8% | [17] -92.6%
inactive: [1] 31.5% | [12] 23.3% | [13] 46.5%

CCOc1ccccc1/C=N\N=C(\N)N/N=C/c1ccccc1OCC
inactive: [1] 46.1% | [2] 16.3% | [4] 52.5% | [6] 47.2% | [18] 23.4% | [7] 17.3% | [8] 39.1% | [9] 12.7% | [19] 24.7% | [10] 10.7% | [12] 43% | [20] 38.3% | [13] 31.9% | [14] 17.8% | [15] 30.9% | [16] 30.9% | [17] 42.9%
active: [5] -1.54% | [11] -3.85%

COC1=CC(=O)OC(c2ccc(OC)cc2)C1 (stereo unspecified)
inactive: [1] 113% | [2] 130% | [4] 100% | [5] 113% | [6] 96.5% | [18] 91.7% | [7] 104% | [8] 104% | [9] 122% | [19] 121% | [10] 110% | [11] 86.3% | [12] 104% | [20] 117% | [13] 105% | [14] 106% | [15] 101% | [16] 94.9% | [17] 123%

COC(=O)CC[C@@H](C)[C@H]1CC[C@H]2[C@@H]3CC[C@@H]4C[C@H](O)CC[C@]4(C)[C@H]3C[C@H](O)[C@]12C
inactive: [1] 118% | [2] 76.4% | [4] 120% | [5] 110% | [6] 95.6% | [18] 100% | [7] 111% | [8] 110% | [9] 102% | [19] 92.4% | [10] 89% | [11] 91.4% | [12] 105% | [20] 98.6% | [13] 67.7% | [14] 88.5% | [15] 87.2% | [16] 93.6% | [17] 118%

CC(C)c1ccc(C(C)C(=O)N(CC2=C(C(C)c3ccccn3)c3ccccc3C2)C(C)C)cc1 (stereo unspecified)
inactive: [1] 57.6% | [2] 24.5% | [4] 48.4% | [5] 45.6% | [6] 46% | [18] 25.6% | [7] 61.4% | [8] 49.3% | [9] 48.1% | [19] 30.3% | [10] 22.3% | [11] 49.3% | [12] 58.2% | [20] 36% | [13] 17.9% | [14] 30.2% | [15] 53.4% | [16] 31.1%

Cc1ccc(C(=O)/C=C/c2ccccc2)s1
inactive: [1] 92% | [2] 108% | [4] 112% | [5] 94.3% | [6] 99% | [18] 92.6% | [7] 132% | [8] 121% | [9] 86.9% | [19] 107% | [10] 107% | [11] 106% | [12] 99.1% | [20] 95.8% | [13] 111% | [14] 99.9% | [15] 97.4% | [16] 79.1% | [17] 114%

Cc1ccc(C)c(COc2cc(NC(=O)c3ccc4c(c3)OCO4)ccc2N(C)S(C)(=O)=O)c1
active: [1] -40.5% | [4] -10.8% | [5] -1.01% | [18] -4.18% | [7] -7.46% | [9] -34.2% | [10] 5.29% | [11] 4.74% | [14] -42.5%
inactive: [2] 13.3% | [6] 20.8% | [8] 66.6% | [19] 11.2% | [12] 18.3% | [20] 12.9% | [13] 26.8% | [15] 15.8% | [16] 36% | [17] 64.6%

Cc1cc(=O)n2nnc3cc(C(F)(F)F)ccc3n12
inactive: [1] 105% | [2] 99.1% | [4] 108% | [5] 123% | [6] 107% | [18] 92.7% | [7] 106% | [8] 106% | [9] 113% | [19] 101% | [10] 104% | [11] 116% | [12] 109% | [20] 107% | [13] 101% | [14] 109% | [15] 102% | [16] 106% | [17] 118%

CC(=O)Nc1cc2c(cc1Cl)Cc1cc(Cl)ccc1-2
inactive: [1] 106% | [2] 108% | [3] 113% | [5] 98.7% | [6] 88.4% | [18] 109% | [7] 88.1% | [8] 88.9% | [9] 106% | [19] 85.9% | [10] 99.4% | [11] 64.1% | [20] 89.1% | [13] 86.1% | [14] 86.6% | [16] 89.7% | [17] 104%

COc1ccc2c(c1)C(=O)/C(=C/c1cccc(OCC(=O)c3ccc([N+](=O)[O-])cc3)c1)CO2
active: [2] -81.2% | [8] -49.4% | [9] 8.08% | [19] -37.6% | [10] 6.81% | [16] -100%
inactive: [1] 63.4% | [3] 30.4% | [4] 60.9% | [6] 62.8% | [18] 43.3% | [7] 27.8% | [11] 55.5% | [12] 90.1% | [20] 22.4% | [13] 22.5% | [14] 15.8% | [15] 46.7% | [17] 43.9%
